Consider 82 molecules from PubChem BioAssay AID651821 (The Scripps Research Institute Molecular Screening Center, 2012).

SMILES strings stand for the structures. Hit rate of the full screen: of about 370,000 compounds, about 4,700 (1.3%) were called active. Only a selection was taken, and actives are over-represented in it overall. A number with no mark means an inactive call.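 Rule for the calls: active = inhibition above the plate cutoff, the mean of all test compounds on that plate plus 3 SD (cut at about 35% in these data); inactive = the rest.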

The assay can be described thus: binders of r(CAG) RNA repeats, primary screen, biochemical, fluorescence (AID 651821).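 Note: 0% = DMSO alone and 100% = 100 µM mitoxantrone as full dye displacement; higher means more dye released from RNA so lower well fluorescence.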 The note with it: r(CAG) RNA repeat, TO-PRO-1 dye displacement fluorescence; at 3 µM; hits give high values.
On to `O=C(COc1ccc2c3c(c(=O)oc2c1)CCC3)NC1CCCCC1`, for which the inhibition (as a rule, the drop in the measured response relative to a control, in per cent) is -4.24%.
Under `COc1ccc(N2CCN(CCNS(=O)(=O)c3ccc([N+](=O)[O-])cc3)CC2)cc1` stands 0.28%.
On to `O=C(CN1CCC(NC(=O)NCc2ccccc2)CC1)Nc1ccc2c(c1)OCCO2`, for which the inhibition was 0.82%.
Under `O=C(COC(=O)CCCN1C(=O)c2cccc3cccc(c23)C1=O)NC1CCS(=O)(=O)C1` (configuration not stated) stands -0.32%; under `CC1CCCCN1S(=O)(=O)c1ccc(C(=O)Nc2nnc(-c3cccs3)o2)cc1` (configuration not stated), 49% (active).
Next, `CCOc1ccc(OCCSc2nc3ccccc3n2CC(=O)O)cc1`: 7.86%; `Cc1ccccc1NC(=O)Cn1nnc(-c2ccccc2F)n1`: 0.27%; `CN(CCc1ccccc1)C(=O)c1cccc(NC(=O)Cc2ccc([N+](=O)[O-])cc2)c1`: 1.94%.
Next, `O=C(O)c1ccc(N/N=C/c2cn(-c3ccccc3)nc2-c2cccs2)cc1`: 70.5% (active); `COc1ccc(C(C(=O)Nc2c(C)cccc2C)N2CCN(c3ccc(C)cc3)CC2)cc1` (configuration not stated): 1.38%.
As for `CC(=O)Nc1cnc(-c2ccc(O)cc2C)cn1`, the inhibition is 1.38%.
Regarding `C[C@H]1CN([C@@H](C)CO)C(=O)CCCn2nncc2CO[C@@H]1CN(C)C(=O)Nc1ccc(N2CCN(C)CC2)cc1`, the inhibition was 4.52%.
For the molecule `COC(=O)c1c(C)oc2ccc(N(C(=O)Oc3ccccc3)S(=O)(=O)c3ccccc3)cc12`, the inhibition was 5.17%.
Under `COc1cccc(CNC(=O)[C@H]2CCCN2C(=O)[C@H]2CCCN2C(=O)c2ccc(F)cc2)c1` stands 0.66%.
In the case of `COC(=O)C1CN(Cc2cn(Cc3ccc(F)cc3)nn2)CCS(=O)(=O)N1Cc1ccc(Cl)cc1` (configuration not stated), the inhibition is -1.1%.
Under `Cc1noc(C)c1S(=O)(=O)NCCc1ccc(S(N)(=O)=O)cc1` stands 2.53%; under `O=C(COC(=O)/C=C/c1cccc(Cl)c1)NCc1cccs1`, -1.04%; under `CC(C)=CCCC1(C)C=Cc2c(ccc3c2[nH]c2cc(O)c(C)cc23)O1` (configuration not stated), 50.7% (active).
In the case of `CC(C)N1CCCCC(NC(=O)C(C)(C)C)C1=O` (configuration not stated), the inhibition is 0.73%.
As to `Cc1c[nH]c2cccc(-c3ccc(Cl)cc3)c12`, the inhibition is 1.17%.
Next, `Cc1ccc(-n2c(SCC(=O)Nc3ccc(S(=O)(=O)Nc4nccs4)cc3)nnc2-c2ccncc2)cc1`: 67.7% (active).
Next, `CC(=O)Nc1ccc(CN2CCC(Oc3ccc(C(=O)N4CCCC4)cc3)CC2)cc1`: -7.88%; `COc1ccccc1C(=O)NC1CCCCN(C(C)C)C1=O` (configuration not stated): -0.3%.
On to `O=C(OC12CCCN(C1)/C(=C/c1ccccc1)C2)c1ccco1` (configuration not stated), for which the inhibition is 3.14%.
In the case of `Cc1ccc(NC(=O)CSc2nc(CSc3ccc(C)cc3)cc(=O)[nH]2)cc1`, the inhibition was 45.1% (active).
Turning to `C=CCOC/C=C/C#CCN(CC=C)Cc1ccc(OC)cc1OC`, the inhibition was -2.46%.
Next, `COC(=O)[C@]12C[C@H](CC(=O)NCCc3ccccc3OC)C(=O)N(Cc3ccccc3)C1=C[C@H](C(C)C)O[C@@H]2C1CC1`: 0.77%; `O=S1(=O)c2c(cccc2N2CCCCC2)O[C@H](COCc2ccccc2)CN1C1CC1`: 5.4%.
Under `Nc1ncnc2c1ncn2[C@@H]1O[C@H](C(=O)N[C@@H](CCc2ccccc2)C(=O)NCC(=O)N2CCOCC2)[C@@H](O)[C@H]1O` stands 4.42%; under `COc1ccccc1OCCn1c(SCC(N)=O)nc2ccccc21`, 1.66%.
Under `CN(CCO)c1cccc2c1S(=O)(=O)N(Cc1cn(Cc3ccc(C(F)(F)F)cc3)nn1)Cc1ccccc1O2` stands -1.07%; under `CN1C[C@]2(C=C3CCCCC3n3c(=O)n(-c4ccccc4)c(=O)n32)N=C1NC(=O)c1ccccc1` (some centres not stated), 8.01%.
With `CCOC(=O)c1cnc(SCC(=O)Nc2cccc(OC)c2)nc1N`, the inhibition is 1.08%.
Next, `COc1cc(NC(=O)C2=CC(c3ccco3)=NS(=O)(=O)N2C)cc(OC)c1OC`: 1.85%.
Under `O=C(NC(=S)Nc1ccccc1C(=O)O)c1ccc(-c2ccc(Br)cc2)o1` stands 69.5% (active); under `Cc1cc(=O)[nH]c(SCC(=O)Nc2ccc(F)cc2F)n1`, 7.71%; under `Cc1cccc(NC(=O)C[C@H]2CC[C@H]3[C@@H](COc4ccc(NC(=O)Nc5ccccc5)cc4C(=O)N3C)O2)c1`, 10.2%.
On to `Cc1cc2nc(-c3ccc(F)cc3)c(Cc3ccsc3)n2c(C)c1Br`, for which the inhibition is 5.76%.
As to `CCCN1C(=O)c2[nH]nc(-c3ccccc3)c2C1c1ccccc1` (configuration not stated), the inhibition is 0.38%.
Under `COc1cccc(CSc2nnc(-c3cccnc3)n2Cc2ccccc2)c1` stands 3.2%; under `CC(c1c[nH]c2ccccc12)c1c(-c2ccccc2)n(C)c2ccccc12` (configuration not stated), 8.54%; under `Cc1ccc(-c2nnc(SCC(=O)N/N=C/c3cccs3)n2-c2ccc(C)cc2)cc1`, 2.97%.
Under `N#Cc1c(-c2ccccc2)nc(SCc2cccc(C(F)(F)F)c2)[nH]c1=O` stands 91.1% (active); under `Cc1ccsc1-c1cc(C(=O)O)c2c(ccc3ccccc32)n1`, 9.82%.
For the molecule `O=[N+]([O-])c1ccc(NS(=O)(=O)c2ccccc2)c(Cl)c1`, the inhibition is 6.07%.
Under `COc1cc(NC(=O)c2ccccc2NS(=O)(=O)c2ccc(Cl)s2)cc(OC)c1` stands 84.6% (active).
Next, `Nn1c(SCC(=O)Nc2cccc3ccccc23)nnc1-c1cc(-c2ccc(F)cc2)n[nH]1`: 9.39%; `N#Cc1ccccc1OC[C@@H](O)CN1CCC(C(O)(c2ccccc2)c2ccccc2)CC1`: 2.31%.
Next, `CC(=O)Nc1ccc(S(=O)(=O)N(CCc2ccccc2)CC(=O)N/N=C/c2ccc(C(=O)O)cc2)cc1`: 40.4% (active).
For `COCC(=O)N[C@@H]1C[C@@H]2O[C@@H](CO)CC[C@@H]2O[C@@H]1CCc1ccc(-c2ccccc2)cc1`, the inhibition was -0.99%.
`CC(=O)c1ccc(NC(=O)C2CC(=O)Nc3nc4ccccc4n32)cc1` (configuration not stated): the inhibition is 2.8%.
Under `Cc1ccc(C(=O)Nc2ccccc2-c2ccccc2)cc1S(=O)(=O)Nc1ccccc1` stands 17.1%; under `Cc1ccc(F)c(S(=O)(=O)NC(=O)C2(C)CCN2C(=O)CCc2cccs2)c1` (configuration not stated), 3.47%.
Under `COc1cc(NC(=O)C2CCCN(S(=O)(=O)c3ccc(C(C)(C)C)cc3)C2)cc(OC)c1` (configuration not stated) stands 9.76%; under `CSCC[C@H](NC(=O)OC(C)(C)C)C(=O)N/N=C/c1cc2ccc(C)cc2nc1Cl`, 3.07%.
Take `Cc1ccc(S(=O)(=O)NCCCn2ccnc2)cc1C(=O)NC(C)C`: the inhibition was -1.64%.
As to `CCN(CCCNC(=O)C1CCN(S(=O)(=O)c2cnc[nH]2)CC1)c1ccccc1`, the inhibition was 1.6%.
Under `O=C(COc1ccc2c(C(F)(F)F)cc(=O)oc2c1)Nc1ccc2c(c1)OCCO2` stands 4.46%.
Under `O=C(Nc1ccccc1)Nc1nnc(COc2ccccc2F)s1` stands 56.5% (active); under `CCOc1ccc(NC(=O)CSc2nc3ccccc3c(=O)n2Cc2cccs2)cc1`, 1.43%; under `COC(=O)[C@H](C(C)C)N(CCCc1cn(Cc2ccccc2)nn1)S(=O)(=O)c1ccc(F)cc1Br`, 2.97%.
As for `Cc1cc2nc3c(=O)[nH]c(=O)nc-3n(C[C@H](O)[C@H](O)[C@H](O)CO)c2cc1C`, the inhibition was -477%.
Next, `Cc1c(NC(=O)c2cc(-c3ccc(Cl)s3)nc3ccccc23)c(=O)n(-c2ccccc2)n1C`: 7.65%; `Cc1ccc(S(=O)(=O)NCCC(c2ccccc2)c2ccccc2)cc1C(=O)O`: 42.4% (active).
Turning to `Cc1noc(NS(=O)(=O)c2ccc(NC(=O)C34CCC(CC3)C4)cc2)c1C`, the inhibition is 2.57%.
As to `CC(C)CNC(=O)OCc1cn(Cc2ccc(F)cc2)nn1`, the inhibition was 0.38%.
Under `CC(C)(C)C(c1nc2ccccc2[nH]1)n1c(Cc2csc3ccccc23)nc2ccccc21` (configuration not stated) stands 6.22%; under `Cc1cc(C)c2oc(C(=O)Nc3ccc(S(=O)(=O)Nc4nccc(C)n4)cc3)cc(=O)c2c1`, 1.83%; under `Oc1c(Cl)cc(Cl)c(Cl)c1Cc1c(O)c(Cl)cc(Cl)c1Cl`, 94% (active).
On to `O=C1Nc2ccccc2OC1CC(=O)N1CCCCCCC1` (configuration not stated), for which the inhibition is 4.22%.
Consider `COCc1nnc(NC(=O)CS(=O)(=O)Cc2ccccc2)s1`, for which the inhibition was 4.38%.
Next, `O=C(CSc1nnc(-c2ccccn2)n1-c1ccccc1)Nc1ccc2c(c1)OCO2`: 1.36%; `Cc1ccc(-c2nn(-c3ccccc3)cc2/C=C2\SC(=S)N(CCCCCC(=O)O)C2=O)o1`: 48.8% (active).
On to `COc1ccc(S[C@]2(C(=O)N(C)C)CC(=O)N(c3ccc(OC)cc3)[C@@H]2c2ccc(OC)cc2)cc1`, for which the inhibition is 2.57%.
Under `CC1(C(=O)NS(=O)(=O)Cc2cccc(Cl)c2)CCN1C(=O)Cc1ccc(Cl)cc1Cl` (configuration not stated) stands 42.9% (active).
For the molecule `O=C(C(=O)N1CCC(c2ccccc2)CC1)c1ccccc1`, the inhibition was 1.3%.
For `CCc1nnc(NS(=O)(=O)c2ccc(NC(=O)c3cccc(OC(F)(F)C(F)F)c3)cc2)s1`, the inhibition is 72.6% (active).
Under `CCOc1cc(/C=C(/C#N)c2ccc(Cl)cc2)cc(Cl)c1OCC(=O)O` stands 16.7%.
Under `CCN(CC)CCn1c2c(c(SCC(=O)Nc3nc4ccccc4s3)nc1=O)CCCC2` stands -6.14%.
Next, `Cc1cc(O)c(NC(=O)c2ccc(C)c([N+](=O)[O-])c2)cc1C`: 4.43%.
On to `Cc1csc(CN(C)C(=O)CC2C(=O)NCCN2CC(C)(C)C)n1` (configuration not stated), for which the inhibition is -3.94%.
Under `CC(C)(C)CC(=O)Nc1nc(C(N)Cc2ccc(C(F)(F)F)cc2)cs1` (configuration not stated) stands 1.66%.
